# According to PubChem BioAssay:
# The other results are listed elsewhere or left out. A number with no mark means an inactive call. Calls of active or inactive are those of the source.
# What was measured:
# [1] = target: Inward rectifier potassium channel 2 (Mus musculus) (UniProt P35561); assay: mouse Kir2.1 channel blockers, retest, confirmation, cell-based, FluxOR thallium flux, duplicate (AID 2032); settings: Kir2.1-expressing cells, FluxOR thallium flux fluorescence, at 10 µM; active compounds read low
# Sequence of Inward rectifier potassium channel 2 (Mus musculus) (P35561 whole entry, looked up): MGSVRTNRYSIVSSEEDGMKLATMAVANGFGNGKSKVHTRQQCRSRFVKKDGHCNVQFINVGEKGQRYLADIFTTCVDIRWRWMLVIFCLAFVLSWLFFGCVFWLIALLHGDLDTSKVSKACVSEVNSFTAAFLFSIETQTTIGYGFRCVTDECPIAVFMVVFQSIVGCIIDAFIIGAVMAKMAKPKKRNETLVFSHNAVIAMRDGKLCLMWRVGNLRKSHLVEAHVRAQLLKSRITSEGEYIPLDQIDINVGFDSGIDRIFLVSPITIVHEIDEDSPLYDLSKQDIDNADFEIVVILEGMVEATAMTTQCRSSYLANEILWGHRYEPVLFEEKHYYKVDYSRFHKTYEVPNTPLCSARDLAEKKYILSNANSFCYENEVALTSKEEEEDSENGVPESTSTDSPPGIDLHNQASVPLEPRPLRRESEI
# [2] = nonspecific thallium flux effects in parental HEK293 cells, confirmation, counter-screen for Kir2.1 inhibitor project, cell-based, FluxOR thallium flux, duplicate, single concentration (AID 2105;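 active = dye signal at least 3 control SD above or below untreated wells in both duplicates, raw fluorescence within 3, either direction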;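 for FluxOR signal as % of negative control (100 = no effect): percent is based on the flux ratio of peak minus minimum fluorescence over baseline F0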); settings: FluxOR thallium flux fluorescence, at 10 µM; 0% = unstimulated blank wells
# [3] = nonspecific thallium flux increase in parental CHO-K1, confirmation, counter-screen for KCNQ2 potentiator project, cell-based, FluxOR thallium flux, duplicate (AID 2282;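 active = signal rise of at least 3 SD above the untreated control mean, in both duplicate wells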;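 note: counter screen of KCNQ2 potentiator hits so any rise reflects channel-independent effects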); settings: parental CHO-K1 cells, FluxOR thallium flux fluorescence; at 10 µM; active compounds read high; zero = vehicle mean+3SD, 100% = vehicle-minus-blank window
# [4] = target: Potassium voltage-gated channel subfamily KQT member 1 (Homo sapiens) (UniProt P51787); assay: human KCNQ1 channel potentiation off-target, confirmation, selectivity assay for KCNQ2 potentiator project, cell-based, CHO, FluxOR thallium flux (AID 2283;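 active = fluorescence ratio rise of at least 3 SD of vehicle wells above their mean, in both replicate wells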;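 note: 0% = vehicle mean plus 3 SD and 100% = vehicle minus unstimulated blank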); settings: CHO KCNQ1 stable, FluxOR thallium flux fluorescence; at 10 µM; active compounds read high; beyond 3SD, as % of vehicle-control signal
# Sequence of Potassium voltage-gated channel subfamily KQT member 1 (Homo sapiens) (P51787 whole entry, looked up): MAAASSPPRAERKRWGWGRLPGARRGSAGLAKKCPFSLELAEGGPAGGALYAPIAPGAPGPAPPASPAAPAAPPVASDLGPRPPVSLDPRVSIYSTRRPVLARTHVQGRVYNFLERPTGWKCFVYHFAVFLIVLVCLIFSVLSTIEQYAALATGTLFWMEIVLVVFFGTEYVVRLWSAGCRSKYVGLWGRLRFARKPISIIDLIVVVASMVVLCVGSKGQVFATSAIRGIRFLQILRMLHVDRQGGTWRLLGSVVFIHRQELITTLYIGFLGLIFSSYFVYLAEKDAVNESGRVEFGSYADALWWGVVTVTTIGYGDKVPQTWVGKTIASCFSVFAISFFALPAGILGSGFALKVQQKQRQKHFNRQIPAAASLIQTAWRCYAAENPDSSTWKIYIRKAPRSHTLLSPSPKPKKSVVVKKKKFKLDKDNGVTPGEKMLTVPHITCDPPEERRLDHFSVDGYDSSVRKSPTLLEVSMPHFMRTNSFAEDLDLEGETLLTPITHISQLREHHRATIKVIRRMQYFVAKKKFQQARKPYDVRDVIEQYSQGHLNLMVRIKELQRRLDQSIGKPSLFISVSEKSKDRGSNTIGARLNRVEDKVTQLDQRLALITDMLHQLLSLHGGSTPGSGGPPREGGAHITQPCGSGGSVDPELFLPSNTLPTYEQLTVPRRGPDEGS
# [5] = target: Potassium voltage-gated channel subfamily KQT member 2 (Rattus norvegicus) (UniProt O88943); assay: rat KCNQ2 channel potentiators, confirmation, cell-based, CHO, FluxOR thallium flux, duplicate (AID 2287;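 active = fluorescence ratio rising 3 SD or more over the vehicle control mean in both replicates, plus primary screen hit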;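 note: peak minus minimum thallium fluorescence divided by baseline after K/Tl stimulus; 0% = vehicle mean plus 3 SD and 100% = vehicle minus unstimulated blank difference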); settings: CHO-KCNQ2 cells, FluxOR thallium flux fluorescence; at 10 µM; active compounds read high
# [6] = target: Inward rectifier potassium channel 2 (Mus musculus) (UniProt P35561); assay: PubChem AID 2345; settings: HEK293 Kir2.1, FluxOR thallium flux fluorescence; at 10 µM; active compounds read high;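 note: 0% = vehicle mean plus 3 SD and 100% = vehicle minus no-stimulus blank window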
# [7] = target: Potassium voltage-gated channel subfamily KQT member 2 (Rattus norvegicus) (UniProt O88943); assay: potentiators of retigabine-insensitive KCNQ2 W236L, mechanism study for KCNQ2 potentiator project, cell-based, rat KCNQ2 W236L, CHO, automated patch clamp (AID 2558;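 active = current increase at least 3 SD of the untreated controls above them in both duplicate recordings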); settings: at 25 µM; outcome: automated patch clamp current
# [8] = target: Voltage-gated inwardly rectifying potassium channel KCNH2 (Homo sapiens) (UniProt Q12809); assay: hERG channel inhibition, counter-screen for Kir2.1 inhibitor project, cell-based, thallium flux (AID 2236; call rule not given here;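 note: host cells are CHO cells stably expressing hERG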); settings: hERG-expressing cells, at 10 µM; active compounds read high
# Sequence of Voltage-gated inwardly rectifying potassium channel KCNH2 (Homo sapiens) (Q12809 whole entry, looked up): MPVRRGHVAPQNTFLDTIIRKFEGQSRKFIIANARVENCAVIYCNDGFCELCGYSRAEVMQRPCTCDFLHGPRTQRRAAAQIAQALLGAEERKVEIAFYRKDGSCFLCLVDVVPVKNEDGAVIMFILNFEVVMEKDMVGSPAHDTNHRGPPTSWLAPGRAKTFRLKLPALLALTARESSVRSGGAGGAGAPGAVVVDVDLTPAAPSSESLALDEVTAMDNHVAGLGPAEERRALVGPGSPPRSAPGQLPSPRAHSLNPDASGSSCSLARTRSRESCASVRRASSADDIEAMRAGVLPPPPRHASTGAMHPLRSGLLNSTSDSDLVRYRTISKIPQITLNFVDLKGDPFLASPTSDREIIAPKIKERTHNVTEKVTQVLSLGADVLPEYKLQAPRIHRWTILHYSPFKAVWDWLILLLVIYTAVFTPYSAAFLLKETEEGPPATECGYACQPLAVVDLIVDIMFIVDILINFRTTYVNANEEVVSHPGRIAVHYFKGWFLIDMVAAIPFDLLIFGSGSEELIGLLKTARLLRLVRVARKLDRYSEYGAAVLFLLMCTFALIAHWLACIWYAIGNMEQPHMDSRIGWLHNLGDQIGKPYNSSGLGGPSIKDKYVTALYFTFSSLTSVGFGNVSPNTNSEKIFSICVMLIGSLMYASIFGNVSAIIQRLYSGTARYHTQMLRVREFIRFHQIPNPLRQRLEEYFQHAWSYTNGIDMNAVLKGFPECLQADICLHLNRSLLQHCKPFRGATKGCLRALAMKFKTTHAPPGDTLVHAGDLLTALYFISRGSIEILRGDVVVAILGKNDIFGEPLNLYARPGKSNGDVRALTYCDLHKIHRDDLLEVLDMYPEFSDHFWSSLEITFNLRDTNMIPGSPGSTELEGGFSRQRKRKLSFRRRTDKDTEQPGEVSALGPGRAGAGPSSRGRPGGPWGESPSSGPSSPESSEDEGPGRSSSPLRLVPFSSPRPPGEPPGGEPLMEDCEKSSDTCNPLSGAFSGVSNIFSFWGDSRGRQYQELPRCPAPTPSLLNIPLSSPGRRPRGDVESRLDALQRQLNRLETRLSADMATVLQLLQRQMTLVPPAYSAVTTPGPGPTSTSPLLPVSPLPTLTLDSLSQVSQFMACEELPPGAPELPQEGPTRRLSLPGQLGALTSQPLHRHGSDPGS
# [9] = target: Potassium channel subfamily K member 9 (Homo sapiens) (UniProt Q9NPC2); assay: KCNK9 channel inhibition, selectivity assay for Kir2.1 inhibitor project, cell-based (AID 2329; call rule not given here); settings: KCNK9-expressing cells, ion flux inhibition, at 10 µM; active compounds read high
# [10] = target: Inward rectifier potassium channel 2 (Mus musculus) (UniProt P35561); assay: mouse Kir2.1 channel blockers, Kir2.1 inhibitor project, cell-based, secondary, automated electrophysiology (AID 463252; call rule not given here); settings: Kir2.1 cells, automated patch-clamp current inhibition, at 25 µM; active compounds read high
# [11] = parental HEK293 membrane potential modulation, confirmation, counter-screen for TRPC6 modulator project, cell-based (AID 488924;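 active = membrane potential signal moves up or down beyond 5 SD from buffer-only wells, on both duplicate plates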); settings: parental HEK293, membrane potential dye fluorescence; at 10 µM
# [12] = modulation of acetylcholine-evoked membrane potential, parental HEK293, confirmation, counter-screen for TRPC6 modulator project, cell-based, second counter-screen, membrane potential dye (AID 488926;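 active = membrane potential signal drops by more than 5 SD from the mean control signal, in both duplicate plates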); settings: parental HEK293, membrane potential dye fluorescence; at 10 µM; after compound, maximal acetylcholine stimulation
# [13] = test system: Transient receptor potential cation channel subfamily C member 4 (mouse); assay: TRPC4 modulation by TRPC6 hit compounds, confirmation, selectivity assay for TRPC6 modulator project, cell-based, HEK293 TRPC4/mu-opioid, membrane potential dye, mouse (AID 488927;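 active = membrane potential signal moved up or down beyond 5 SD of buffer control wells, in both duplicate plates, actives on both sides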;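 note: plate controls were assay buffer wells for no effect and DAMGO maximal-effect wells for full effect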); settings: membrane potential fluorescence, at 10 µM
# [14] = test system: TRPC4 (transient receptor potential cation channel C4), mouse; assay: TRPC4 inhibition by TRPC6 hit compounds, confirmation, selectivity assay for TRPC6 modulator project, cell-based, second screen, HEK293 TRPC4/mu-opioid, membrane potential dye (AID 488928;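 active = drop in membrane potential signal beyond 5 SD of the control wells in both duplicate plates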;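 note: TRPC4 counter screen for TRPC6 hits run under conditions tuned for TRPC6 not TRPC4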); settings: membrane potential dye fluorescence, at 10 µM, stimulated with maximal-effect DAMGO; active compounds read high
# [15] = target: Short transient receptor potential channel 6 (Mus musculus) (UniProt Q61143); assay: mouse TRPC6 channel inhibitors, confirmation, HEK293 cells, membrane potential dye, duplicate (AID 488960;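 active = fluorescence ratio falls more than 5 SD below the full-stimulation control mean, in both duplicate runs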); settings: ACh-evoked depolarization, at 10 µM; active compounds read high
# Sequence of Short transient receptor potential channel 6 (Mus musculus) (Q61143 whole entry, looked up): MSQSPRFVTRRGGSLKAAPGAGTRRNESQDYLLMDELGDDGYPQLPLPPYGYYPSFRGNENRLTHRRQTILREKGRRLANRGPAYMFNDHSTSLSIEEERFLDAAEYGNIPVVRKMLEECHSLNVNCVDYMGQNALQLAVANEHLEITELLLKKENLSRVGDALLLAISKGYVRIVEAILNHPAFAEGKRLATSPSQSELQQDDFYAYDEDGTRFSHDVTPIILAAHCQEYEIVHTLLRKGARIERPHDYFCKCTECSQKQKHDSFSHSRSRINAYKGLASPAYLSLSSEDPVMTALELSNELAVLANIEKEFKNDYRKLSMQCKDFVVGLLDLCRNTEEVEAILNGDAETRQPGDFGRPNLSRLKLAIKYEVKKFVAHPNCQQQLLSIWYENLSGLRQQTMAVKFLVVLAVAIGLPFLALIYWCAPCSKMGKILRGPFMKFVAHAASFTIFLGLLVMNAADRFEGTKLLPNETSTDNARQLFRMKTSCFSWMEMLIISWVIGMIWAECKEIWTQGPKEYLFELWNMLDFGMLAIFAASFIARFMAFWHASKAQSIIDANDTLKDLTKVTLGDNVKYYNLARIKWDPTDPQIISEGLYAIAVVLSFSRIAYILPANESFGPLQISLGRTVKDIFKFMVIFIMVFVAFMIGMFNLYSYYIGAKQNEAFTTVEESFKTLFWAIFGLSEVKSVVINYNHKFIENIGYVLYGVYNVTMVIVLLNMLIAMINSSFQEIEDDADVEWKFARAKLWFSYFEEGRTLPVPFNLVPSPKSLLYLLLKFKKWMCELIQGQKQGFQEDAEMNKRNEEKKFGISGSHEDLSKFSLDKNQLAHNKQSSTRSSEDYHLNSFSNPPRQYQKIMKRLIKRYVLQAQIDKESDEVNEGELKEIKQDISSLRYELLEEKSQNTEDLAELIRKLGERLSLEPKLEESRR
# [16] = target: Short transient receptor potential channel 6 (Mus musculus) (UniProt Q61143); assay: mouse TRPC6 channel activators, confirmation, HEK293 cells, membrane potential dye, duplicate (AID 488961;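 active = ratio signal rise beyond 5 SD above unstimulated control wells' mean, seen in both duplicate runs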); settings: HEK293-TRPC6 membrane potential dye fluorescence, FDSS, at 10 µM; active compounds read high
# [17] = target: Potassium voltage-gated channel subfamily KQT member 1 (Homo sapiens) (UniProt P51787); assay: KCNQ1 potassium channel inhibitors, confirmation, cell-based, Tl flux, duplicate (AID 588353;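 active = primary screen active, with duplicate mean exceeding buffer control mean plus 3 SD of buffer wells, cut at about 28% in these data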;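 note: 0% = buffer control ratio and 100% = XE991 inhibitor control ratio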); settings: KCNQ1 cell line, FluxOR thallium flux fluorescence; at 10 µM; active compounds read high
# [18] = thallium flux effects in parental CHO cells, counter-screen for KCNQ1 inhibitor project, cell-based, Tl flux (AID 588366;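 active = mean of duplicate thallium-flux fluorescence ratios in parental host cells more than 5 SD below the buffer control mean, cut at about 0.38 in these data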;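 note: ratio is peak minus minimum fluorescence divided by baseline fluorescence; actives read low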); settings: parental CHO-K1, FluxOR thallium flux fluorescence ratio; at 10 µM; active compounds read low; zero means no signal rise above baseline
# [19] = target: Potassium voltage-gated channel subfamily KQT member 1 (Homo sapiens) (UniProt P51787); assay: KCNQ1 channel inhibitors, confirmation, orthogonal assay, cell-based, automated electrophysiology (AID 624120;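 active = KCNQ1 current drop exceeding 3 SD of negative control wells, seen in both duplicate runs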); settings: KCNQ1-CHO cells, automated patch clamp current; at 10 µM
# [20] = target: Potassium voltage-gated channel subfamily KQT member 2 (Rattus norvegicus) (UniProt O88943); assay: KCNQ2 channel inhibition, selectivity assay for KCNQ1 inhibitor project, cell-based (AID 651746;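 active = mean percent inhibition of the KCNQ2 thallium signal more than 5 SD above the buffer-only control wells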); settings: KCNQ2 cells, FluxOR thallium flux fluorescence, at 10 µM; active compounds read high
# [21] = target: Potassium voltage-gated channel subfamily E member 1 (Homo sapiens) + Potassium voltage-gated channel subfamily KQT member 1 (Homo sapiens) (UniProt P15382+P51787); assay: KCNQ1/KCNE1 channel inhibition, selectivity assay for KCNQ1 inhibitor project, CHO-K1 cells, thallium flux, FluxOR (AID 652147;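 active = mean percent inhibition of duplicate wells above the buffer-only control mean plus 3 SD of those controls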); settings: FluxOR thallium flux fluorescence, at 10 µM
# Sequence of Potassium voltage-gated channel subfamily E member 1 (Homo sapiens) + Potassium voltage-gated channel subfamily KQT member 1 (Homo sapiens) (P51787 whole entry, looked up): as the sequence (P51787 whole entry, looked up) above
smiles,measurement,setting,value
O=C(NCc1ccc2c(c1)OCO2)C12CC3CC(CC(C3)C1)C2,outcome,[1],inactive
same,outcome,[2],inactive
same,activity increase over 3SD of controls,[3],-12%
same,activation over 3SD threshold,[4],-10.2%
same,"potentiation, less the hit threshold",[5],73.5% (active)
same,activity over 3SD threshold,[6],-47%
same,outcome,[7],inactive
COCCNC(=O)COc1ccc(N(C)S(=O)(=O)c2ccc3ccccc3c2)cc1,"Tl flux remaining, % of negative control (active compounds read low)",[1],58% (active)
same,outcome,[2],inactive
Clc1cccc(Cl)c1OCCOCCNCc1ccccc1,"Tl flux remaining, % of negative control (active compounds read low)",[1],33% (active)
same,outcome,[2],inactive
same,outcome,[8],inactive
same,outcome,[9],inactive
same,inhibition,[10],69.6% (active)
CC1=NN(C(=O)c2ccc(Br)cc2)C(O)(c2ccccc2)C1 (stereo not drawn),outcome,[1],inactive
same,FluxOR signal as % of negative control (100 = no effect),[2],73.5% (active)
same,activity increase over 3SD of controls,[3],-19%
same,activation over 3SD threshold,[4],-5.7%
same,"potentiation, less the hit threshold",[5],-11.5%
same,activity over 3SD threshold,[6],-31.6%
O=C(NCCc1c[nH]c2ccccc12)C1CCN(Cc2ccc(Br)cc2)CC1,"Tl flux remaining, % of negative control (active compounds read low)",[1],62% (active)
same,outcome,[2],inactive
same,inhibition,[8],61% (active)
same,outcome,[9],inactive
same,outcome,[10],inactive
same,outcome,[11],inactive
same,outcome,[12],inactive
same,"percent change from control (negative = decrease, positive = increase)",[13],11% (active)
same,inhibition,[14],58% (active)
same,outcome,[15],inactive
same,outcome,[16],inactive
O=C(NNC1=C(C(=O)C(F)(F)F)CCC1)c1ccncc1,outcome,[1],inactive
same,outcome,[2],inactive
same,activity increase over 3SD of controls,[3],-5.7%
same,activation over 3SD threshold,[4],-11.4%
same,"potentiation, less the hit threshold",[5],1.3% (active)
same,activity over 3SD threshold,[6],-36.3%
same,outcome,[7],inactive
CCCc1cc(=O)[nH]c(SCC(=O)c2cc(C)n(CCC)c2C)n1,"Tl flux remaining, % of negative control (active compounds read low)",[1],60% (active)
same,outcome,[2],inactive
same,outcome,[8],inactive
same,outcome,[9],inactive
same,inhibition,[10],30.9% (active)
Cc1cc2cc3c(cc2nc1SCC(=O)Nc1c(C)cccc1C)CCC3,outcome,[1],inactive
same,outcome,[2],inactive
same,activity increase over 3SD of controls,[3],20.3% (active)
same,activation over 3SD threshold,[4],6.2% (active)
same,"potentiation, less the hit threshold",[5],-22.8%
same,activity over 3SD threshold,[6],-19.1%
FC(F)(F)c1cccc(NC(=S)Nc2cccc(Cl)c2)c1,outcome,[1],inactive
same,outcome,[2],inactive
same,activity increase over 3SD of controls,[3],-22.1%
same,activation over 3SD threshold,[4],-10.3%
same,"potentiation, less the hit threshold",[5],-4.8%
same,activity over 3SD threshold,[6],-40.2%
same,outcome,[7],inactive
same,inhibition,[17],112% (active)
same,fluorescence ratio (Tl flux),[18],0.527
same,outcome,[19],inactive
same,outcome,[20],inactive
same,outcome,[21],inactive
CCCCNC(=O)Nc1c(C)cc(SC#N)cc1C,outcome,[1],inactive
same,outcome,[2],inactive
same,activity increase over 3SD of controls,[3],5.5% (active)
same,activation over 3SD threshold,[4],75.2% (active)
same,"potentiation, less the hit threshold",[5],19.5% (active)
same,activity over 3SD threshold,[6],-33.2%
same,outcome,[7],inactive
